SMILES strings stand for the structures. “And” between values parts separate entries of the source, which are not always exact repeats. Equal values may be shown once. Records with an inconclusive call do not appear. The source made the active and inactive calls. Unless noted, calls come from the whole dose curve.

The values below come from PubChem BioAssay (NCATS).

The target of experiment [1] is Vitamin D3 receptor (Homo sapiens) (UniProt P11473). Kind of experiment: qHTS assay for small molecule antagonists of vitamin D receptor signaling (AID 588541).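 Note: receptor activated by calcitriol during compound treatment; series mostly up to about 77 µM; % is set by controls: 0 for no effect and ±100 for the full control effect.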 The method in brief: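 VDR-UAS-bla HEK293T cells in 2% charcoal-stripped FBS were stimulated with 1-alpha,25-dihydroxyvitamin D3 (3 nM final) plus compound for 16 h at 37 C. The beta-lactamase CCF4 readout was normalized to 50 nM agonist and DMSO, and Hill fits gave IC50.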
Chain of Vitamin D3 receptor (Homo sapiens) (P11473 whole entry, looked up): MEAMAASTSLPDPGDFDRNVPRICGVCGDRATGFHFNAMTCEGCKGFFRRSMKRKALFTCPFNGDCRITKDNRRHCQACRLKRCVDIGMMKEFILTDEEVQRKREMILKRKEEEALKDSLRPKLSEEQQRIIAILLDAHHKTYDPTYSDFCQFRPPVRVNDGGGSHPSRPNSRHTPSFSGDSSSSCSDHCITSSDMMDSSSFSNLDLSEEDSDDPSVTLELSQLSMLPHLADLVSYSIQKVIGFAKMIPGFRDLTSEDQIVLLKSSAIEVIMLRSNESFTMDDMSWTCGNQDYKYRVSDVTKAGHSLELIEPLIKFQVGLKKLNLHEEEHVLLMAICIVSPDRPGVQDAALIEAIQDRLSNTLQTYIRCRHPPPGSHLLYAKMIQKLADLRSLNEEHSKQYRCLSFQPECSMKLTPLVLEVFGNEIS
A general note: In qHTS, concentration-response curves come from the screen itself.

Experiment [2] has the same target. Kind of experiment: qHTS assay for small molecule agonists of vitamin D receptor signaling (AID 588543).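 Note: 0% = DMSO basal and 100% = reference agonist control.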 The method in brief:
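Measured: β-lactamase reporter activity (CCF4, 405 nm excitation, 460/530 nm emission) in HEK293T VDR-UAS-bla cells after 16 h compound exposure at 37 °C. Normalization against 50 nM 1α,25-dihydroxyvitamin D3 and DMSO; Hill-fit EC50.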

Experiment [3] in a line: qHTS assay for small molecule agonists of retinoid X receptor alpha signaling (AID 588544).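 For activation: 0% = DMSO basal wells and 100% = reference agonist.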 Conditions: HEK293T RXRa-UAS-bla, beta-lactamase reporter, 18 h; 530 nm emission.
The target in experiment [4] is Retinoic acid receptor RXR-alpha (Homo sapiens) (UniProt P19793). The description is as above.
Chain of Retinoic acid receptor RXR-alpha (Homo sapiens) (P19793 whole entry, looked up): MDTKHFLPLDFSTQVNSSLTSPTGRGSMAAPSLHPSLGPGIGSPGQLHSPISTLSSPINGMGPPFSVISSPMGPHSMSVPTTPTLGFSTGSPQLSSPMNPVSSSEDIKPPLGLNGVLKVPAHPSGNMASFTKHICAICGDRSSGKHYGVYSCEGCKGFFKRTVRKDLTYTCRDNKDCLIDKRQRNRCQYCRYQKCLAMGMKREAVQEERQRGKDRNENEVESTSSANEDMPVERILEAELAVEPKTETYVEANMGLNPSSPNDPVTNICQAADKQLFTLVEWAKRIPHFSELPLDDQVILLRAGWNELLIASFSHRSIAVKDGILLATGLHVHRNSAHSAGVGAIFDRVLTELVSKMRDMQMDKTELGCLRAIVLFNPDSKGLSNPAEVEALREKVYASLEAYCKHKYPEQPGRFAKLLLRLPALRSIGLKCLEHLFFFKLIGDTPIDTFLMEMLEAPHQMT
Experiment [5] addresses Thyroid hormone receptor beta (Homo sapiens) (UniProt P10828). Kind of experiment: qHTS assay for small molecule agonists of thyroid hormone receptor beta signaling (AID 588545).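 Note: 0% = DMSO only and 100% = 10 nM T3.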 The method in brief: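 Efficacy and EC50 values derive from Hill fits of qHTS titration data, normalized to 10 nM T3 and DMSO-only wells. HEK 293 reporter cells were stimulated for 18 hrs at 37 C, with beta-lactamase activity measured by CCF4 fluorescence.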

Experiment [6] is described as follows: qHTS assay for small molecule antagonists of retinoid X receptor alpha signaling (AID 588546; active = well fitted inhibition curve with a large enough effect in the signal ratio, with a control signal flat, not every such curve was filed as active; the % refers to the signal ratio; note: potency is the fitted concentration of half-maximal effect;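 for max response: cells stimulated with 9-cis-retinoic acid as agonist; % is set by controls: 0 for no effect and ±100 for the full control effect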). Conditions: HEK293T RXRa-UAS-bla, beta-lactamase ratio, antagonist mode; measured here: W530 green channel, cytotoxicity proxy. The method in brief:
(§1)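 Beta-lactamase reporter inhibition, read as CCF4 fluorescence ratio (ex 405, em 460/530 nm) after 2 h at RT. HEK293T UAS-bla cells, 2500/well, were stimulated with 9-cis-RA at 500 or 100 nM final alongside test compound for 18 h at 37 C.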

In experiment [7] the target is Retinoic acid receptor RXR-alpha (Homo sapiens) (UniProt P19793). The experiment is described as above. Conditions: HEK293T RXRa-UAS-bla, beta-lactamase ratio, antagonist mode. The method, boiled down:
as §1

For experiment [8], the target named is Luciferin 4-monooxygenase (Photinus pyralis) (UniProt P08659). The experiment in a line: Biochemical firefly luciferase enzyme assay for NPC (AID 624030; active = well fitted curve in the direction sought with a large enough effect; an effect the other way counts as inactive or inconclusive;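 note: purified P. pyralis luciferase at 10 nM with luciferin and ATP substrate; series mostly up to about 59 µM; 0% = DMSO and -100% = full luciferase inhibition by PTC124 control; nearly all actives have a fitted effect of over 70% in size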). The method, boiled down:
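Purified P. pyralis luciferase at 10 nM in 50 mM Tris Acetate (final), luminescence read within 5 minutes of enzyme addition to compounds. Activity normalised to PTC124 versus DMSO; concentration-response curves classed by r2, magnitude and activity.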

A short description of experiment [9]: S16 Schwann cell viability assay (CellTiter-Glo assay) (AID 624031; active = well fitted curve in the direction sought with a large enough effect; an effect the other way counts as inactive or inconclusive; note: nearly all actives have a fitted effect of over 70% in size; note: potency is the fitted concentration of half-maximal effect). The method, boiled down: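 This viability control uses native rat S16 Schwann cells grown in DMEM plus 10% FBS. After a 24 h compound treatment at 37 °C, CellTiter-Glo luminescence reports ATP content, scaled against DMSO-treated and cell-free wells.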
Experiment [10] can be described thus: S16 Schwann cell PMP22 intronic element firefly luciferase assay (AID 624032; active = well fitted curve in the direction sought with a large enough effect; an effect the other way counts as inactive or inconclusive; note: nearly all actives have a fitted effect of over 30% in size; note: potency is the fitted concentration of half-maximal effect). The method in brief: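 Rat S16 Schwann cells stably carrying firefly luciferase driven by a PMP22 intronic element, in 10% FBS, treated 24 h at 37 C. ONE-Glo luminescence normalized to PTC124 control and DMSO (0%); curves classed by r2, magnitude and activity.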
A short description of experiment [11]: S16 Schwann cell PMP22 intronic element beta-lactamase assay (AID 624044). Note: nearly all actives have a fitted effect of over 15% in size. Note: potency is the fitted concentration of half-maximal effect. The method, boiled down:
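Rat S16 Schwann cells with beta-Lac driven by a PMP22 intronic element, compound-treated 24 h at 37 °C. LiveBLAzer FRET B/G read: 460 nm normalized to potassium clavulanate vs DMSO; 535 nm FRET as viability; concentration-effect curves classified.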

Experiment [12] is described as follows: qHTS assay for small molecule agonists of the antioxidant response element (ARE) signaling pathway (AID 651741; active = well fitted activation curve with a large enough effect in the signal ratio; the % refers to the signal ratio; note: potency is the fitted concentration of half-maximal effect; for activation: % of control where 0% means no effect). The method, boiled down:
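CellSensor ARE-bla HepG2 cells (2,000/well) carrying ARE-driven beta-lactamase, exposed 16 h at 37 C. LiveBLAzer B/G FRET substrate added for 2 h at room temperature; fluorescence intensity read.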

The nature of experiment [13]: qHTS assay for small molecule activators of the p53 signaling pathway (AID 651743; active = well fitted activation curve with a large enough effect in the signal ratio, not every such curve was filed as active; the % refers to the signal ratio; note: series mostly up to about 92 µM; % of control where 0% means no effect). Conditions: HCT-116 p53RE-bla, beta-lactamase FRET ratio, 16 h; activation: stronger effect = higher value. The method, boiled down:
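p53RE-bla HCT-116 cells carrying a beta-lactamase reporter under p53 response elements were exposed to compounds for 16 hours at 37 C. Reporter activity read as fluorescence after 2 hours at room temperature with LiveBLAzer B/G FRET substrate.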

The target in experiment [14] is Voltage-gated inwardly rectifying potassium channel KCNH2 (Homo sapiens) (UniProt Q12809). The experiment in a line: qHTS Assay for Small Molecule Inhibitors of the Human hERG Channel Activity (AID 588834; active = well fitted curve in the direction sought with a large enough effect; an effect the other way counts as inactive or inconclusive;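 note: lower thallium flux fluorescence means stronger hERG block; nearly all actives have a fitted effect of over 50% in size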; note: potency is the fitted concentration of half-maximal effect). The method, boiled down:
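Blockade is seen as reduced FluxOR thallium-flux fluorescence in U2OS cells expressing hERG from a BacMam construct, in Opti-MEM with 2% FCS. Concentration-response data fitted to the Hill equation for AC50.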

Experiment [15] addresses Thyroid hormone receptor beta (Homo sapiens) (UniProt P10828). Kind of experiment: qHTS assay for small molecule antagonists of thyroid hormone receptor beta signaling (AID 588547; active = well fitted inhibition curve with a large enough effect in the signal ratio, with a control signal flat, not every such curve was filed as active; the % refers to the signal ratio;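 note: cells stimulated with 0.4 nM T3 agonist during compound exposure; series mostly up to about 77 µM; % is set by controls: 0 for no effect and ±100 for the full control effect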). Conditions: TR-UAS-bla HEK293, beta-lactamase ratio, antagonist mode, 18 h. The method, boiled down: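 TR-UAS-bla GripTite HEK293 cells in 2% charcoal/dextran FBS medium; compounds 0.59 nM to 92 uM with T3 at 0.4nM final, 18 h at 37 C. Beta-lactamase read by CCF4 fluorescence (460/530 nm); Hill fits gave IC50 and efficacy.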

Chain of Voltage-gated inwardly rectifying potassium channel KCNH2 (Homo sapiens) (Q12809 whole entry, looked up): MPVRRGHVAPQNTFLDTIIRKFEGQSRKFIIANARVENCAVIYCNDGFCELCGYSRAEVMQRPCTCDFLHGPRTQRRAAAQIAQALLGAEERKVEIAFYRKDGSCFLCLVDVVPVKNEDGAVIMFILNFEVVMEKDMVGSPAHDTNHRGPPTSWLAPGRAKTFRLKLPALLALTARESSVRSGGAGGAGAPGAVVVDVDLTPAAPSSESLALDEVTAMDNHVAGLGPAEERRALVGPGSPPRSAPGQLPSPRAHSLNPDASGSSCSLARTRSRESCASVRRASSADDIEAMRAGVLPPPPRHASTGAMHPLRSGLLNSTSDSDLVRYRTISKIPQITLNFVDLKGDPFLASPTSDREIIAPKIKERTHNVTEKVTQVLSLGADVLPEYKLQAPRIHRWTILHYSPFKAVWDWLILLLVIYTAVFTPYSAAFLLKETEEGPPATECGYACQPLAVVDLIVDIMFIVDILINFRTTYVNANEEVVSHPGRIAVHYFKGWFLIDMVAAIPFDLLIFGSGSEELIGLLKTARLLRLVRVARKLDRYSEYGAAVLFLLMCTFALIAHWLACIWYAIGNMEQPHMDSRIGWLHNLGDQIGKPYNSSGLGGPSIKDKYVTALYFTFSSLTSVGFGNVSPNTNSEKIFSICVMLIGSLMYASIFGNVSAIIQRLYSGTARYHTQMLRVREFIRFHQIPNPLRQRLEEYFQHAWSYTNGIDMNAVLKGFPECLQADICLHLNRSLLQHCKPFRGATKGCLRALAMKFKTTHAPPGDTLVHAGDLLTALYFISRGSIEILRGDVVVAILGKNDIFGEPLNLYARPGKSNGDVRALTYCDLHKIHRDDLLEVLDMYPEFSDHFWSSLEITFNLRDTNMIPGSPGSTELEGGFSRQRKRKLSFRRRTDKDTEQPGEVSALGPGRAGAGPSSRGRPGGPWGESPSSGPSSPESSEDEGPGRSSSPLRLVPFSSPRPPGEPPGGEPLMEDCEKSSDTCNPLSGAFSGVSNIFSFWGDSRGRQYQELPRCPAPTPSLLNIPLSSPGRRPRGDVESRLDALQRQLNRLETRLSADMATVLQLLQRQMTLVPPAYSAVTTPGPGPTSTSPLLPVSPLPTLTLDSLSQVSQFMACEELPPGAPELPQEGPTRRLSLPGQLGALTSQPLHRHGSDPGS
Chain of Luciferin 4-monooxygenase (Photinus pyralis) (P08659 whole entry, looked up): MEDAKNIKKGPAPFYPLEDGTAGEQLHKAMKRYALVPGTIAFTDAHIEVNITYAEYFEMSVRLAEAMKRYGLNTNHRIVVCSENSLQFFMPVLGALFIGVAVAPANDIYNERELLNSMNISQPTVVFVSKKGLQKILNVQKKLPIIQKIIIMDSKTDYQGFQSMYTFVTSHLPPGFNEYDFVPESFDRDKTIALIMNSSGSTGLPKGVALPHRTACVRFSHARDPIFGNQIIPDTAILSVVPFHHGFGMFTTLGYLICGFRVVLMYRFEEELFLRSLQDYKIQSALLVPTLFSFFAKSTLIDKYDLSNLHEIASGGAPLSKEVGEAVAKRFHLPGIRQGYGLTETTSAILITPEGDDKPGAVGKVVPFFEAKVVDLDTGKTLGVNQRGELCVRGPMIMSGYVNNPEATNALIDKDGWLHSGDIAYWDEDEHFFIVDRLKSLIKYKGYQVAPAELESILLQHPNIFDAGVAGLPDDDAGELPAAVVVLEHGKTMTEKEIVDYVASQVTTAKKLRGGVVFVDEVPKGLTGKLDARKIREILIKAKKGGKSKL
Chain of Thyroid hormone receptor beta (Homo sapiens) (P10828 whole entry, looked up): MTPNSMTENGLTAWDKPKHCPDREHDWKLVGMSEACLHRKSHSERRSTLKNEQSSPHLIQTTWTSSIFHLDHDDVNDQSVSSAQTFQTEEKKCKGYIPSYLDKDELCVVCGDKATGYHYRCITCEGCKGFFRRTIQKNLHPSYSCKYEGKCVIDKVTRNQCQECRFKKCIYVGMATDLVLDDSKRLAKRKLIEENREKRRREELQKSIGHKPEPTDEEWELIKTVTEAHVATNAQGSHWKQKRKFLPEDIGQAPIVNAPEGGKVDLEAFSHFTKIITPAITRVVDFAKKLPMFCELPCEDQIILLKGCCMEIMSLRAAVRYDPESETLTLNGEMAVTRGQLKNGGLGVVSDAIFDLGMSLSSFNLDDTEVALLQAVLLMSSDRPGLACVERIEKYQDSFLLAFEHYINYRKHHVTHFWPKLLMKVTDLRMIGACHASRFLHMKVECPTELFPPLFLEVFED

Consider `C=CCN=C=S`, for which the Potency entry in [1], in experiment [4], in [8], in experiment [9], in experiment [10] and in [11] was “inactive” throughout. In experiment [12], the Potency entry is “inactive”. Besides, the compound was classed as inactive in experiment [2] and in [5]. Moreover, the max response in [3] is 2.45%; in experiment [6], -9.62%; in [7], 5.52% (inactive). Further, in [13], the activation is -0.403% (inactive).
With `CC[C@H](C)[C@H]1O[C@]2(C=C[C@@H]1C)C[C@@H]1C[C@@H](C/C=C(\C)[C@@H](O[C@H]3C[C@H](OC)[C@@H](O[C@H]4C[C@H](OC)[C@@H](O)[C@H](C)O4)[C@H](C)O3)[C@@H](C)/C=C/C=C3\CO[C@@H]4[C@H](O)C(C)=C[C@@H](C(=O)O1)[C@]34O)O2`, the compound was called inactive in [2]. In addition, in experiment [6], the max response is -21.4%. In experiment [7], the Potency was 12.6 µM (active). Moreover, in [14], the Potency entry was “inactive”.
Consider `O=C1C2CC=CCC2C(=O)N1SC(Cl)(Cl)Cl` (configuration not stated), for which the result in experiment [2] and in experiment [5] was inactive. The values for the max response in experiment [6] and in [7] were -2.91% and 15% (inactive), respectively. Further, the Potency in experiment [14] is 25.1 µM (active) and 28.2 µM (active); in [10] it was 12.8 µM (active); in experiment [11], 22.4 µM (active). For the same compound, the activation in [13] is -1.26% (inactive) and 18.6% (inactive).
Consider `CCCCCCCCOC(=O)c1ccccc1C(=O)OCCCCCCCC`, for which the Potency result in [1], in experiment [4], in [8], in experiment [9], in experiment [10] and in [12] was “inactive” throughout. Also, the result in [2] and in experiment [5] was inactive. Moreover, the max response in experiment [3] is -12.6% and -10.6%; in experiment [6], -8.04% and -12.9%; in [7], 24.3% (inactive) and -9.86% (inactive). In addition, in experiment [15], the activity change % (negative = inhibition) is 0.822% (inactive). The activation in [13] was 1.9% (inactive) and -2.06% (inactive).
Take `O=C1CCO1`: the Potency entry in experiment [1], in experiment [4], in experiment [8], in [9], in [10] and in experiment [11] was “inactive” throughout. Further, the outcome in experiment [2] and in experiment [5] was inactive. For the same compound, the max response in experiment [3] was -0.599%; in experiment [6], -9.31%; in [7], 14.1% (inactive). In addition, in experiment [15], the activity change % (negative = inhibition) was 16.1% (inactive).
`O=[N+]([O-])C(Br)(CO)CO`: the compound was called inactive in experiment [2]. The activity change % (negative = inhibition) in [15] was 5.27% (inactive). In addition, the Potency entry in [14] was “inactive”. For the same compound, the Potency was 28.7 µM (active) in experiment [9] and 54.5 µM (active) in experiment [12].
For the compound `O=CC=O`, the max response in experiment [3] is -3.86%; in [6], 5.31%; in experiment [7] it was 9.93% (inactive). For the same compound, the Potency entry in experiment [4], in [8], in experiment [9] and in experiment [10] was “inactive” in each case. In experiment [5], the call was inactive. Moreover, the activity change % (negative = inhibition) in [15] is -1.9% (inactive).
As for `COCC(C)N(C(=O)CCl)c1c(C)csc1C` (configuration not stated), the compound was classed as inactive in experiment [2] and in [5]. The Potency result in experiment [14], in experiment [8], in experiment [9] and in [10] was “inactive” throughout. Also, the Potency in [12] was 15.4 µM (active). The activation in [13] was -0.528% (inactive).
On to `ClCC1CO1` (configuration not stated), for which the Potency entry in experiment [1], in experiment [4], in experiment [14], in experiment [8], in [9] and in [10] was “inactive” each time. The result in experiment [2] was inactive. For the same compound, the max response in experiment [3] is -12.3%; in [6], -5.61%; in [7], -1.88% (inactive). Also, the activity change % (negative = inhibition) in experiment [15] is 1.74% (inactive). The activation in experiment [13] is -3.68% (inactive).
In the case of `CCOC(=O)c1ccccc1C(=O)OCC`, the Potency result in [1], in experiment [4], in [8], in experiment [9], in experiment [10] and in experiment [12] was “inactive” each time. For the same compound, the compound was classed as inactive in experiment [2] and in experiment [5]. The max response in [3] was -7.23% and 2.92%; in experiment [6], 2.09% and -11.6% and -7.65%; in [7], 8.73% (inactive) and 2.69% (inactive) and 2.16% (inactive). Further, the activity change % (negative = inhibition) in experiment [15] was 9.23% (inactive) and -2.29% (inactive) and -1.86% (inactive). In addition, the activation in experiment [13] was 4.4% (inactive) and -0.806% (inactive) and -0.919% (inactive).
